Assay outcomes (PubChem)
Pf growth 48h: P. falciparum growth inhibition at 48 hours (one generation) | actives 5.9% (n = 310,000) | AID 504832 | P. falciparum luciferase growth in erythrocytes, 48 h | Potency, µM (series often up to 28.7 µM), without a hit: top-dose activity change, negative = inhibition, usual class: inhibitors; active means well fitted inhibition curve with a large enough effect; inconclusive means small, poorly fitted or top-dose-only effect, or another doubt; inactive means no such curve, though single readings can be large or run the other way; further: potency means the concentration at half of the fitted maximal effect; on the % scale 0 is the no-effect control and ±100 the full control effect
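First compound was added to culture medium, then infected red cells at 0.1% parasitemia and 2% hematocrit (final). After incubation at 37 C under 5% CO2, luciferase detection reagent was dispensed and light output recorded.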
Shiga inhibitor: inhibitors of Shiga toxin in Vero cells; Vero cells, Shiga toxin protein synthesis inhibition reporter; inhibition, % at 38.7 µM; actives 9.2% (n = 290,000); AID 2315; in the data active means inhibition mostly above about 28%, no sharp cut-off; inactive means mostly below about 43%; further: 0% is about no effect
NS1 function inh: inhibitors of influenza NS1 protein function | actives 0.4% (n = 270,000) | Potency, µM (top dose mostly 46.1 µM), without a hit: at the top dose activity, positive = more growth; further: potency means the concentration at half of the fitted maximal effect; actives are rising curves; nearly all actives have a fitted effect of over 50% in size
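Recovery from NS1-induced slow growth read by OD600 in budding yeast switched to galactose assay medium (pH 6.0, -URA) at 1:100 dilution. Compound 23 nl per well; the matching strain lacking NS1 serves as control.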
Pf growth 96h: P. falciparum growth inhibition at 96 hours; P. falciparum luciferase reporter growth, 96 h; Potency, µM (titrated, usually from 28.7 µM), for the others: at the top dose activity change, negative = inhibition, usual class: inhibitors; actives 6.9% (n = 320,000); active means well fitted inhibition curve with a large enough effect; inconclusive means small, poorly fitted or top-dose-only effect, or another doubt; inactive means no such curve, though single readings can be large or run the other way; further: potency means the concentration at half of the fitted maximal effect; on the % scale 0 is the no-effect control and ±100 the full control effect
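Erythrocytes infected with luciferase-expressing P. falciparum were dispensed at 2% hematocrit and 0.05% parasitemia (final), then incubated with compounds 96 hours at 37 C in 5% CO2. Luminescence after detection reagent addition reported growth.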
SARS PLpro yeast: inhibitors of SARS-CoV papain-like protease in yeast. actives 0.19% (n = 330,000). S. cerevisiae expressing SARS-CoV PLpro, growth rescue. Potency, µM (highest dose often 32.9 µM), inactives show top-dose activity, positive = growth rescue, hits mostly activators; further: potency means the concentration at half of the fitted maximal effect; 0% is about no effect; nearly all actives have a fitted effect of over 55% in size
CHX counter: counter-screen for Shiga toxin inhibitors: cycloheximide protein synthesis inhibition | cell reporter, cycloheximide protein synthesis inhibition counterscreen | max response, % | actives 12% (n = 300,000); in the data active means max response mostly above about 13%, no sharp cut-off; inactive means mostly below about 14%; further: read at 38.3 µM for the half of the compounds with a filed dose; 0% is about no effect
Starred values were filed as active, the others as inactive; i = inactive; ? = inconclusive; nt = no result shown; + = active, no number; [ ] = dose if it differs, or a comment. Shown are actives, neighbours in structure and some others; about 21% of the full set was active somewhere. Unless noted, the call rests on the fitted dose curve.

SMILES	Pf growth 48h	Shiga inhibitor	NS1 function inh	Pf growth 96h	SARS PLpro yeast	CHX counter
CCN(CC)C(=O)COc1ccc2c3c(c(=O)oc2c1)CCCC3	?	7.1	9.3%	173.5%	4.8%	11.1
c1ccc(-c2n[nH]c(-c3ccccn3)n2)nc1	110.5%	62.2*	-22.1%	26.4%	2.0%	33.3*
CC(C)C(=O)Nc1ccc(N2CCN(C)CC2)c(F)c1	26.2%	39.1	4.9%	17.0%	-1.0%	22.1*
O=C(OCC1CC(c2ccccc2)=NO1)c1ccco1 (stereo not drawn)	16.2%	93.0*	1.5%	32.9%	-5.8%	54.0*
O=C(Cn1cnnn1)Nc1cccc([N+](=O)[O-])c1	14.5%	4.4	nt	0.8%	-5.6%	-4.7
COc1ccc(Cl)cc1C(=O)OCC(=O)c1ccc[nH]1	21.7%	nt	nt	26.0%	2.1%	nt
C=CCn1c(-c2ccc([N+](=O)[O-])cc2)n[nH]c1=S	1.6%	-11.5	21.0%	2.33µM*	8.8%	-7.4
CN(CC(=O)Nc1ccccc1Cl)CC(=O)Nc1cccc2ccccc12	nt	nt	nt	nt	-6.6%	nt
N=c1nc(N)nc(N)n1-c1ccc(S(N)(=O)=O)cc1	nt	nt	1.8%	nt	nt	nt
CNc1nc(N)c([N+](=O)[O-])c(Nc2ccccc2OC)n1	nt	15.0	-6.3%	0.0%	0.8%	-2.8
O=C(O)c1cccc(NC(=O)c2ccc3c(c2)C(=O)N(c2cccc([N+](=O)[O-])c2)C3=O)c1	38.1%	1.6	-0.7%	5.86µM*	0.7%	-2.5
Cc1ccc(C(=O)N/N=C\c2ccc(OC(=O)c3cccs3)cc2)cn1	24.6%	-15.5	-31.1%	0.0%	-12.6%	-1.8
O=C(COC(=O)c1ccco1)NC1CCCCC1	2.4%	17.0	-2.7%	nt	-0.1%	22.3*
CCN(CC)CCCNC(=O)C1c2ccccc2C(=O)N(C)C1c1ccc(OC)cc1 (stereo not drawn)	?	-13.4	-0.8%	?	4.6%	-2.6
CCc1ccccc1NC(=S)N1CCN(c2cccc(OC)c2)CC1	37.7%	nt	4.7%	-2.6%	2.1%	1.4
Oc1ccc(N=C/C=C/c2ccc(Br)cc2)cc1-c1nc2ccccc2s1	20.5%	40.3*	17.4%	38.3%	-4.2%	36.2*
COc1ccc(C(CCN2CCOCC2)c2c(O)cc(OC)cc2OC)cc1 (stereo not drawn)	3.7µM*	-11.0	0.0%	3.29µM*	4.4%	-2.2
O=C(O)C1CCCN(S(=O)(=O)c2ccc3c(c2)OCCO3)C1 (stereo not drawn)	-0.2%	-3.3	3.0%	1.1%	0.4%	4.4
CN(C)S(=O)(=O)c1cccc(C(=O)NCC(=O)NC2CCN(Cc3ccccc3)CC2)c1	2.2%	-5.5	?	0.0%	3.5%	-6.7
CC(C)C(=O)Nc1ccc2oc(-c3cc(F)c(F)cc3Cl)nc2c1	?	23.1	-1.6%	?	15.6%	2.0
O=C(Cn1cc(C(F)(F)F)ccc1=O)Nc1cccc(S(=O)(=O)N2CCOCC2)c1	5.3%	-7.9	5.5%	i	3.1%	-2.8
CN(C)C(=O)[C@H]1C[C@H]1[C@@H](O)[C@H](CO)NC(=O)[C@H](COCc1ccccc1)NC(=O)OC(C)(C)C	3.0%	8.8	-16.9%	?	16.8%	5.5
O=C(CN1CCN(c2ccccc2)CC1)Nc1ccccc1C(F)(F)F	-16.3%	-5.2	-17.7%	nt	1.8%	-1.8
CS(=O)(=O)N(CC(=O)Nc1ccc2c(c1)OCCO2)Cc1ccc(Cl)cc1	24.7%	33.3*	-11.2%	nt	5.0%	21.8*
COc1cc(NS(=O)(=O)c2cccc([N+](=O)[O-])c2)c2ncccc2c1	nt	-4.0	nt	nt	nt	9.4
SMILES	Pf growth 48h	Shiga inhibitor	NS1 function inh	Pf growth 96h	SARS PLpro yeast	CHX counter
O=C(N[C@H](Cc1cc(=O)[nH]c2ccccc12)C(=O)O)c1ccc(Cl)cc1	-5.6%	18.8	5.2%	-1.3%	2.6%	-3.6
Cn1cc(C(=O)c2cccc(Cl)c2)cc1/C=N\O	76.6%	38.6	nt	28.2%	-0.2%	33.0*
CC(=O)O/N=C(\N)c1ccc(-c2csnn2)cc1	295.5%	64.7*	-2.5%	124.1%	-1.4%	33.8*
O=[N+]([O-])c1cc(CN2CCCC2)ccc1Sc1ccc(Cl)cc1	?	-12.1	-1.0%	-19.6%	-1.2%	-0.8
CC(C)NC(=O)c1ccccc1S(=O)(=O)c1ccccc1C#N	35.2%	-20.8	1.0%	2.0%	1.1%	0.7
Clc1ncnc2scc(C3COc4ccccc4O3)c12 (stereo not drawn)	2.94µM*	21.1	-50.0%	2.62µM*	-87.1%	6.7
O=C(O)c1ccccc1C(=O)Nc1cccc([N+](=O)[O-])c1	?	5.0	0.9%	14.0%	1.2%	-3.4
CCC/C(=N\NC(=O)CNC(=O)/C=C/c1ccco1)c1ccccc1	9.7%	-112.4	14.7%	36.9%	4.2%	12.7*
O=[N+]([O-])c1ccccc1Sc1nccn1Cc1ccccc1	7.1%	-11.3	-15.0%	3.29µM*	22.7%	-5.0
COc1ccc2cc(-c3cc(C(=O)OCC(=O)NC4CCS(=O)(=O)C4)c4ccccc4n3)ccc2c1 (stereo not drawn)	67.5%	30.5	-17.2%	45.4%	-11.4%	26.1*
CC(=O)N1CCOc2cc(S(=O)(=O)NC(C)c3ccccc3)c(Cl)cc21 (stereo not drawn)	-63.7%	8.7	18.5%	-15.7%	-3.4%	3.0
COc1ccc(CC(=O)NC2CCCCCC2)c(OC)c1	-1.4%	25.7	2.5%	4.4%	3.5%	8.5*
CCN1C(=O)c2ccc(C(=O)Nc3cccc(C(=O)O)c3)cc2C1=O	nt	48.0*	0.0%	7.0%	-3.3%	19.8*
CCCCSC(=S)N(C)C1CCS(=O)(=O)C1 (stereo not drawn)	5.6%	-1.9	9.1%	44.4%	-20.7%	-5.1
CN(c1ccccc1C(=O)NCc1ccccn1)S(C)(=O)=O	14.7µM*	-1.6	7.6%	nt	-0.4%	-0.9
O=C(O)c1ccc(NC(=S)NC(=O)c2ccc(-c3ccccc3)cc2)cc1	106.9%	47.6	nt	14.1%	0.3%	44.9*
O=S(=O)(c1ccc(F)c(F)c1)N1CCN(c2ccccn2)CC1	3.0%	-5.4	14.2%	?	0.3%	-4.4
O=[N+]([O-])c1ccc(N2CCN(c3ccccc3)CC2)nc1	13.7%	11.4	3.6%	84.6%	2.0%	4.2
CCN1CCN(Cc2ccc(C)cc2)CC1	4.1%	-9.7	0.6%	5.22µM*	11.2%	-1.2
Nc1c(C(=O)Nc2ccc(Cl)cc2)oc2ccccc12	nt	175.1*	-65.4%	299.7%	-8.9%	55.0*
CC(Oc1cc2oc(=O)c3c(c2cc1Cl)CCC3)C(=O)NCc1ccccn1 (stereo not drawn)	24.6%	-3.3	-17.1%	6.8%	-14.1%	-4.4
O=C1c2cc(O)cc(O)c2OC[C@@H]1c1ccc(O)c(O)c1	nt	-6.9	nt	nt	nt	-3.7
CC(C)c1ccc(OCCCCCN2CCOCC2)cc1	-10.6%[0.00184 µM]	116.4*	2.6%	34.0%	-3.2%	53.9*
N/C(=N\OC(=O)c1cccc([N+](=O)[O-])c1)c1ccccn1	364.6%	114.2*	nt	?	0.1%	36.6*
C[C@H](CO)N1C[C@H](C)[C@H](CN(C)S(=O)(=O)c2ccccc2)Oc2c(NS(C)(=O)=O)cccc2C1=O	nt	nt	nt	nt	6.5%	nt
